Measurements as given in PubChem BioAssay AID1159580 (chemical genetic matrix, 2015).
Values joined by “and” are separate entries in the source; they are usually repeats but may differ in a detail not shown here. Equal values may be shown once. The campaign covered roughly 5,500 compounds. About 2,000 (36%) were called active. About 18% were inconclusive and are not listed. Cut-off read from the data, not from the text of the source: active = normalized growth mostly below about 0.91 (no sharp cut-off); inconclusive = no clear call, values can overlap the other calls; inactive = mostly above about 0.92. The list shows a part of the results.

Test: chemical genetic growth profiling, strain panel (AID 1159580);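 note: tested at 20 µM; growth read once vehicle control cultures reached saturation at 30 °C; 1 = growth at the plate median or of vehicle wells; lower values mean less growth of the strain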
Details: S. cerevisiae deletion strains, growth OD
[1] = locus YAR019C, strain CDC15, stronger effect = lower value
[2] = locus YBL105C, strain PKC1, stronger effect = lower value
[3] = locus YBR135W, strain CKS1, stronger effect = lower value
[4] = locus YBR136W, strain MEC1, stronger effect = lower value
[5] = locus YBR160W, strain CDC28, stronger effect = lower value
[6] = locus YDL017W, strain CDC7, stronger effect = lower value
[7] = locus YDL028C, strain MPS1, stronger effect = lower value
[8] = locus YDL101C, strain DUN1, stronger effect = lower value
[9] = locus YDL108W, strain KIN28, stronger effect = lower value
[10] = locus YDL132W, strain cdc53, stronger effect = lower value
[11] = locus YDL214C, strain PRR2, stronger effect = lower value
[12] = locus YDR052C, strain DBF4, stronger effect = lower value
[13] = locus YDR054C, strain cdc34, stronger effect = lower value
[14] = locus YDR226W, strain ADK1, stronger effect = lower value
[15] = locus YDR477W, strain SNF1, stronger effect = lower value
[16] = locus YER123W, strain YCK3, stronger effect = lower value
[17] = locus YER133W, strain GLC7, stronger effect = lower value
[18] = locus YFL009W, strain cdc4, stronger effect = lower value
[19] = locus YFL029C, strain CAK1, stronger effect = lower value
[20] = locus YFR003C, strain YPI1, stronger effect = lower value
[21] = locus YFR019W, strain FAB1, stronger effect = lower value
[22] = locus YFR028C, strain CDC14, stronger effect = lower value
[23] = locus YGR040W, strain KSS1, stronger effect = lower value
[24] = locus YGR052W, strain FMP48, stronger effect = lower value
[25] = locus YGR092W, strain DBF2, stronger effect = lower value
[26] = locus YHR030C, strain SLT2, stronger effect = lower value
[27] = locus YHR079C, strain IRE1, stronger effect = lower value
[28] = locus YHR082C, strain KSP1, stronger effect = lower value
[29] = locus YHR205W, strain SCH9, stronger effect = lower value
[30] = locus YIL147C, strain SLN1, stronger effect = lower value
[31] = locus YJL095W, strain BCK1, stronger effect = lower value
[32] = locus YJL128C, strain PBS2, stronger effect = lower value
[33] = locus YJL157C, strain FAR1, stronger effect = lower value
[34] = locus YJR016C, strain ILV3, stronger effect = lower value
[35] = locus YJR066W, strain TOR1 (second series), stronger effect = lower value
[36] = locus YJR066W, strain TOR1, stronger effect = lower value
[37] = locus YKL048C, strain ELM1, stronger effect = lower value
[38] = locus YKL067W, strain YNK1, stronger effect = lower value
[39] = locus YKL101W, strain HSL1, stronger effect = lower value
[40] = locus YKL193C, strain SDS22, stronger effect = lower value
[41] = locus YKL203C, strain TOR2, stronger effect = lower value
[42] = locus YLR113W, strain HOG1, stronger effect = lower value
[43] = locus YLR133W, strain CKI1, stronger effect = lower value
[44] = locus YLR403W, strain SFP1, stronger effect = lower value
[45] = locus YML070W, strain DAK1, stronger effect = lower value
[46] = locus YMR001C, strain CDC5, stronger effect = lower value
[47] = locus YMR205C, strain PFK2 (second series), stronger effect = lower value
[48] = locus YMR277W, strain FCP1, stronger effect = lower value
[49] = locus YNL006W, strain LST8, stronger effect = lower value
[50] = locus YNL020C, strain ARK1, stronger effect = lower value
[51] = locus YNL161W, strain CBK1, stronger effect = lower value
[52] = locus YNL183C, strain NPR1, stronger effect = lower value
[53] = locus YNL207W, strain RIO2, stronger effect = lower value
[54] = locus YNL222W, strain SSU72, stronger effect = lower value
[55] = locus YNL307C, strain MCK1 (second series), stronger effect = lower value
[56] = locus YOL078W, strain AVO1, stronger effect = lower value
[57] = locus YOL136C, strain PFK27, stronger effect = lower value
[58] = locus YOR061W, strain CKA2, stronger effect = lower value
[59] = locus YOR119C, strain RIO1, stronger effect = lower value
[60] = locus YOR231W, strain MKK1, stronger effect = lower value
[61] = locus YOR329C, strain SCD5, stronger effect = lower value
[62] = locus YPL031C, strain PHO85, stronger effect = lower value
[63] = locus YPL153C, strain RAD53, stronger effect = lower value
[64] = locus YPL204W, strain HRR25, stronger effect = lower value
[65] = locus YPL209C, strain IPL1, stronger effect = lower value
[66] = locus YPL256C, strain CLN2, stronger effect = lower value
[67] = locus YPR025C, strain CCL1, stronger effect = lower value
[68] = locus YPR106W, strain ISR1, stronger effect = lower value
[69] = locus YPR111W, strain DBF20, stronger effect = lower value
[70] = strain NNK1, stronger effect = lower value
[71] = strain TSCII, stronger effect = lower value

Measured: normalized growth

CC(Oc1ccc(Cl)cc1Cl)C(=O)NNC(=S)Nc1ccccc1 (stereo not drawn)
inactive: [1] 0.983 | [2] 0.978 | [3] 0.982 | [4] 0.98 | [5] 0.975 | [6] 0.986 | [7] 0.977 | [8] 0.973 | [9] 0.959 | [10] 0.968 | [11] 0.984 | [12] 0.991 | [13] 0.982 | [14] 0.981 | [15] 0.994 | [16] 0.983 | [17] 0.966 | [18] 0.976 | [19] 0.981 | [20] 0.981 | [21] 0.964 | [22] 0.974 | [23] 0.965 | [24] 0.982 | [25] 0.905 | [26] 0.974 | [27] 1.01 | [28] 1.03 | [29] 0.906 | [30] 0.97 | [31] 0.927 | [32] 0.943 | [33] 0.973 | [34] 0.971 | [35] 0.94 | [36] 1.01 | [37] 0.974 | [38] 0.966 | [39] 0.957 | [40] 0.977 | [41] 1.02 | [42] 0.981 | [43] 0.959 | [44] 0.908 | [45] 0.98 | [46] 0.981 | [47] 0.968 | [48] 0.98 | [49] 0.976 | [50] 0.954 | [51] 0.984 | [52] 1.01 | [53] 0.958 | [54] 0.973 | [55] 0.873 | [56] 0.972 | [57] 0.938 | [58] 0.968 | [59] 1.03 | [60] 0.993 | [61] 0.982 | [62] 0.995 | [63] 0.993 | [64] 0.944 | [65] 0.98 | [66] 1.12 | [67] 0.978 | [68] 0.977 | [69] 0.961 | [70] 0.973 | [71] 0.983

CC(NC(=S)Nc1ccc(Oc2ccc(Cl)cc2)cc1)c1ccccc1 (stereo not drawn)
0.924 (inactive) and 0.84 (active): [26]
active: locus YLR039C, strain RIC1, stronger effect = lower value 0.78
inactive: locus YAL013W, strain DEP1, stronger effect = lower value 0.973 | [1] 0.952 | [2] 0.965 | [3] 0.956 | [4] 0.968 | [5] 0.976 | locus YBR229C, strain ROT2, stronger effect = lower value 0.983 | locus YCL061C, strain MRC1, stronger effect = lower value 0.983 | [6] 0.979 | [7] 0.971 | [8] 0.978 and 0.974 | [9] 0.965 | [10] 0.964 | [11] 0.94 | [12] 0.955 | [13] 0.965 | locus YDR150W, strain NUM1, stronger effect = lower value 0.97 | [14] 0.953 | [15] 0.937 | locus YEL061C, strain CIN8, stronger effect = lower value 0.961 | [16] 0.909 | [17] 0.941 | [18] 0.958 | [19] 0.941 | [20] 0.961 | [21] 0.96 | [22] 0.946 | [23] 0.922 | [24] 1.08 | locus YGR078C, strain PAC10, stronger effect = lower value 0.995 | [25] 0.947 | locus YGR229C, strain SMI1, stronger effect = lower value 0.975 | [27] 0.97 | [28] 1.02 | locus YHR087W, strain rtc3, stronger effect = lower value 0.988 | [29] 0.954 | [30] 0.96 | [31] 0.932 | [32] 0.918 | [33] 0.927 | locus YJL187C, strain SWE1, stronger effect = lower value 0.987 | [34] 0.961 | locus YJR043C, strain POL32, stronger effect = lower value 0.998 | [35] 0.933 | [36] 0.981 | locus YJR075W, strain HOC1, stronger effect = lower value 1.01 | [37] 0.965 | [38] 0.916 | [39] 0.949 | [40] 0.958 | [41] 1.01 | locus YLR058C, strain SHM2 (second series), stronger effect = lower value 0.988 | locus YLR085C, strain ARP6, stronger effect = lower value 0.875 | [42] 0.923 | [43] 0.932 | locus YLR262C, strain YPT6, stronger effect = lower value 0.871 | [44] 0.962 | [45] 0.924 | locus YML094W, strain GIM5, stronger effect = lower value 0.905 | [46] 0.968 | [47] 0.951 | locus YMR219W, strain ESC1, stronger effect = lower value 0.99 | locus YMR263W, strain SAP30, stronger effect = lower value 0.971 | [48] 0.96 | [49] 0.965 | [50] 0.911 | locus YNL128W, strain TEP1, stronger effect = lower value 0.964 | locus YNL153C, strain GIM3, stronger effect = lower value 0.985 | [51] 0.973 | [52] 0.955 | [53] 0.959 | [54] 0.965 | locus YNL298W, strain CLA4 (second series), stronger effect = lower value 0.918 | [55] 0.906 | locus YNL322C, strain KRE1, stronger effect = lower value 1 | locus YNR030W, strain Alg12, stronger effect = lower value 0.944 | [56] 0.954 | [57] 0.929 | [58] 0.941 | [59] 1.04 | [60] 1.01 | [61] 0.976 | [62] 0.93 | locus YPL055C, strain LGE1, stronger effect = lower value 0.905 | [63] 0.937 | [64] 0.899 | [65] 0.967 | locus YPL241C, strain CIN2, stronger effect = lower value 0.93 | [66] 0.915 | [67] 0.961 | [68] 0.949 | [69] 1.01 | locus YPR135W, strain CTF4, stronger effect = lower value 0.97 | [70] 0.964 | [71] 0.954
